# According to ChEMBL document CHEMBL1961873, “Compounds: GSK PKIS; Assays: Nanosyn kinase panel” (2012):
# Experiments:
# [1] = target: Calcium/calmodulin-dependent protein kinase type II subunit alpha (Homo sapiens) (UniProt Q9UQM7); conditions: at 1 µM;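 further: reported value is a mean percent inhibition of CAMK2A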
# [2] = target: Calcium/calmodulin-dependent protein kinase type II subunit delta (Homo sapiens) (UniProt Q13557); conditions: at 0.1 µM
# [3] = target: Calcium/calmodulin-dependent protein kinase type II subunit delta (Homo sapiens) (UniProt Q13557); conditions: at 1 µM
# [4] = target: T1, Calcium/calmodulin-dependent protein kinase type IV (Homo sapiens) (UniProt Q16566); conditions: at 0.1 µM
# T1 sequence (whole entry): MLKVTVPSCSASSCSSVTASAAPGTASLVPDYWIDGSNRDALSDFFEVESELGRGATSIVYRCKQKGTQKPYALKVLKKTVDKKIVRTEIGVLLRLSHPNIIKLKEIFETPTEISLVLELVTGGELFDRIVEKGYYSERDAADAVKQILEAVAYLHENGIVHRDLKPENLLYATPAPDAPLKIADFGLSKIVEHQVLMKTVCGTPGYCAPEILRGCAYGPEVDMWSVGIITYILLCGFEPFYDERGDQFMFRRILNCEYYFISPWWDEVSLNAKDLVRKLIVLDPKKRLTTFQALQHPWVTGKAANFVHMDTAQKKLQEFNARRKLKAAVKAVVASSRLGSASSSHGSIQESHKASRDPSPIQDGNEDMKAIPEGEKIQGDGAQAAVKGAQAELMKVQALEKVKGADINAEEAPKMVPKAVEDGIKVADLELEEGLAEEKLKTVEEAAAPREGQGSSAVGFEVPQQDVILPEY
# [5] = target: T1, Calcium/calmodulin-dependent protein kinase type IV (Homo sapiens); conditions: at 1 µM
# [6] = target: T2, Serine/threonine-protein kinase Chk1 (Homo sapiens) (UniProt O14757); conditions: at 0.1 µM
# T2 sequence (whole entry): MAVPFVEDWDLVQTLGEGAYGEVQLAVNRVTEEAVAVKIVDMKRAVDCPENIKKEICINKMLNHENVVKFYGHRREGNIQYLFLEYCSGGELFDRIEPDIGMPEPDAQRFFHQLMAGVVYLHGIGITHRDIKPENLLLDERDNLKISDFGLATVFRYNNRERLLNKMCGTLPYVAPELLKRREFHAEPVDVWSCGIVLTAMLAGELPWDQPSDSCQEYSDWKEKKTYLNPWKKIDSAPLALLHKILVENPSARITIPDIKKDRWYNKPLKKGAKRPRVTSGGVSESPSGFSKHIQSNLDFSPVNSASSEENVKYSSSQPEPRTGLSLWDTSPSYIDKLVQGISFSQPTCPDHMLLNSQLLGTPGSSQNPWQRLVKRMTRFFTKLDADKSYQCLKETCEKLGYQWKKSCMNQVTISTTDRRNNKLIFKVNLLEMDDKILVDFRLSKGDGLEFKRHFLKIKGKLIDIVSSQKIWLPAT
# [7] = target: T2, Serine/threonine-protein kinase Chk1 (Homo sapiens); conditions: at 1 µM
# [8] = target: Serine/threonine-protein kinase Chk2 (Homo sapiens) (UniProt O96017); conditions: at 0.1 µM
# Serine/threonine-protein kinase Chk2 (Homo sapiens), sequence (O96017 whole entry): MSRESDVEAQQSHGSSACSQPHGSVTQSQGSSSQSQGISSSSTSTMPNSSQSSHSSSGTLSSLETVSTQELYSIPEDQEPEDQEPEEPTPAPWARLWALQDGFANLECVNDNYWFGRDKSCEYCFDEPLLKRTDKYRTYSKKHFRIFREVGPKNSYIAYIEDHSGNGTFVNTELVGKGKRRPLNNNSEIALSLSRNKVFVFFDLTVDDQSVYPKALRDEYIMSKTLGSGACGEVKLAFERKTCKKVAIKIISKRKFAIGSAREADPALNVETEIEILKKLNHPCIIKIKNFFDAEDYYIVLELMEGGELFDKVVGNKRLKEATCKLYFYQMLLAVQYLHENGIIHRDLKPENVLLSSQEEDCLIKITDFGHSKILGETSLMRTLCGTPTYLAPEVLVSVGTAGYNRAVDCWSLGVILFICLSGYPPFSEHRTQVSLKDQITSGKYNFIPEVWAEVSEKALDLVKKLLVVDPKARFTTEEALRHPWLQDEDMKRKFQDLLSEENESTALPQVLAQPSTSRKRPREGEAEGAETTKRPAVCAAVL
# [9] = target: Serine/threonine-protein kinase Chk2 (Homo sapiens) (UniProt O96017); conditions: at 1 µM
# [10] = target: Death-associated protein kinase 1 (Homo sapiens) (UniProt P53355); conditions: at 0.1 µM
# Death-associated protein kinase 1 (Homo sapiens), sequence (P53355 whole entry, looked up): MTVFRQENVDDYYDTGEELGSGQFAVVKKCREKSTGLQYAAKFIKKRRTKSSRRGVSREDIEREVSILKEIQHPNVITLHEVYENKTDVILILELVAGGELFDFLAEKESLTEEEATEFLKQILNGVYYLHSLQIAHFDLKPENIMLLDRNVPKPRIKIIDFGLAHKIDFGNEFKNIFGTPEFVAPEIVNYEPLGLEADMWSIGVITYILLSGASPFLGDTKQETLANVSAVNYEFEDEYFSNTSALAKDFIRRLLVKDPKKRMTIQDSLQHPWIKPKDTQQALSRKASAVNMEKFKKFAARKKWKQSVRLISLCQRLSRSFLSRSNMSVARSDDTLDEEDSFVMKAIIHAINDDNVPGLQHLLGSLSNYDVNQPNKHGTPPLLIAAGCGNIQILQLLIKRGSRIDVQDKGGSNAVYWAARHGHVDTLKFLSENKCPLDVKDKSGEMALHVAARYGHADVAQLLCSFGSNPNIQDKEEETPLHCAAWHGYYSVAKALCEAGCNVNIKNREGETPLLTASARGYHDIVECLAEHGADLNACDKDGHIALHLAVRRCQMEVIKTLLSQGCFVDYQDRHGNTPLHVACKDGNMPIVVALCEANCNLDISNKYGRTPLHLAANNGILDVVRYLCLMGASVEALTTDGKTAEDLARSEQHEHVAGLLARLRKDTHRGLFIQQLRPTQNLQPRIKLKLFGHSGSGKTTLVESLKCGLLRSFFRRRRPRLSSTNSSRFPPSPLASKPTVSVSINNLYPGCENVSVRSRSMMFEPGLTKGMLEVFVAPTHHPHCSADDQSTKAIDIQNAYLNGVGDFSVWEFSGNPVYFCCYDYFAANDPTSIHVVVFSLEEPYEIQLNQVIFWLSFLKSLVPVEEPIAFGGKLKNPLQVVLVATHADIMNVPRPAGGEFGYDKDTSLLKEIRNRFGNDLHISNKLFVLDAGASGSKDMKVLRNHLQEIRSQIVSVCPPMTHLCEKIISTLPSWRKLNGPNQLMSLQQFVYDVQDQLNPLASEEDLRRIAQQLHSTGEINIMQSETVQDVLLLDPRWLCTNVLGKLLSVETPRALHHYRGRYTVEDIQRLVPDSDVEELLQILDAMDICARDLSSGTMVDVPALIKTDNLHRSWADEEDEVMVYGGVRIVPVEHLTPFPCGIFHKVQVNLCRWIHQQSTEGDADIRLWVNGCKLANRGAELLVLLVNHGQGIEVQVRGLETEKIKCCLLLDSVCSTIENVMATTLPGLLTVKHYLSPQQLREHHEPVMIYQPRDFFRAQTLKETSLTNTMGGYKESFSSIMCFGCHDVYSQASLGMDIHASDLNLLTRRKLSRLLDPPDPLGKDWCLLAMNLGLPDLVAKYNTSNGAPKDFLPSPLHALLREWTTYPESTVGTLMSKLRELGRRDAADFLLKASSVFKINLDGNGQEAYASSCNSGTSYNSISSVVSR
# [11] = target: Death-associated protein kinase 1 (Homo sapiens) (UniProt P53355); conditions: at 1 µM
# [12] = target: T3, Serine/threonine-protein kinase DCLK2 (Homo sapiens) (UniProt Q8N568); conditions: at 0.1 µM
# T3 sequence (whole entry): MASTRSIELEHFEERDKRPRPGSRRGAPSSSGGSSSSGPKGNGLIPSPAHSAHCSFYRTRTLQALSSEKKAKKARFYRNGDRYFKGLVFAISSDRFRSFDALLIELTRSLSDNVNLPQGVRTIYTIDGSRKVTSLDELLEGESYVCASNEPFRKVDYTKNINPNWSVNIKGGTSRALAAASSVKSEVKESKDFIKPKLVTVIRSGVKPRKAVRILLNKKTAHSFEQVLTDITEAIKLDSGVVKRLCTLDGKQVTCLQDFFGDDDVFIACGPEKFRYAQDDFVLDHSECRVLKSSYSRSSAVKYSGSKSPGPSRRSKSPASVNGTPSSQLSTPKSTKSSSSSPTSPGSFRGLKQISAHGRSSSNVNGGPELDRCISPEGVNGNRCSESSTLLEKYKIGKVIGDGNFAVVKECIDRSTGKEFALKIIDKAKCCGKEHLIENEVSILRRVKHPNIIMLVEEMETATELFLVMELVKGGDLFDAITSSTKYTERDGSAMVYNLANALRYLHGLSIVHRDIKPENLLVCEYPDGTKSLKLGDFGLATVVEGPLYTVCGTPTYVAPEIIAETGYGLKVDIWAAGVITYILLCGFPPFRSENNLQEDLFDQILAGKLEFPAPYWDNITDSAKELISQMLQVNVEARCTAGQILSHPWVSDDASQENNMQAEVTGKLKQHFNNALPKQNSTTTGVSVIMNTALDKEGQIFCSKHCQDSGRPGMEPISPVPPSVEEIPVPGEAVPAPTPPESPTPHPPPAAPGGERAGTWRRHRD
# [13] = target: T3, Serine/threonine-protein kinase DCLK2 (Homo sapiens); conditions: at 1 µM
# [14] = target: MAP kinase-activated protein kinase 2 (Homo sapiens) (UniProt P49137); conditions: at 0.1 µM
# MAP kinase-activated protein kinase 2 (Homo sapiens), sequence (P49137 whole entry, looked up): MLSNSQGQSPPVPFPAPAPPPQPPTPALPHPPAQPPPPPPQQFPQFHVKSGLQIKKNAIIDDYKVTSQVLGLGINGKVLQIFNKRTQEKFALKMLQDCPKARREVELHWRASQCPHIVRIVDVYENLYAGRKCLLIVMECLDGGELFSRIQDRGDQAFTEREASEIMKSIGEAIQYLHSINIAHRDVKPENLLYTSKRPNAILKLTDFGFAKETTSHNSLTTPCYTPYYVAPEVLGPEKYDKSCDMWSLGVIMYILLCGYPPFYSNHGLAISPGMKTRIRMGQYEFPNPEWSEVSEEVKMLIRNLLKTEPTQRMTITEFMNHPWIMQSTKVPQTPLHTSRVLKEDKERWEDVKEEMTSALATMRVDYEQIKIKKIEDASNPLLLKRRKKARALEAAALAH
# [15] = target: MAP kinase-activated protein kinase 2 (Homo sapiens) (UniProt P49137); conditions: at 1 µM
# [16] = target: MAP kinase-activated protein kinase 3 (Homo sapiens) (UniProt Q16644); conditions: at 0.1 µM
# [17] = target: MAP kinase-activated protein kinase 3 (Homo sapiens) (UniProt Q16644); conditions: at 1 µM
# [18] = target: Serine/threonine-protein kinase MARK1 (Homo sapiens) (UniProt Q9P0L2); conditions: at 0.1 µM
# Serine/threonine-protein kinase MARK1 (Homo sapiens), sequence (Q9P0L2 whole entry, looked up): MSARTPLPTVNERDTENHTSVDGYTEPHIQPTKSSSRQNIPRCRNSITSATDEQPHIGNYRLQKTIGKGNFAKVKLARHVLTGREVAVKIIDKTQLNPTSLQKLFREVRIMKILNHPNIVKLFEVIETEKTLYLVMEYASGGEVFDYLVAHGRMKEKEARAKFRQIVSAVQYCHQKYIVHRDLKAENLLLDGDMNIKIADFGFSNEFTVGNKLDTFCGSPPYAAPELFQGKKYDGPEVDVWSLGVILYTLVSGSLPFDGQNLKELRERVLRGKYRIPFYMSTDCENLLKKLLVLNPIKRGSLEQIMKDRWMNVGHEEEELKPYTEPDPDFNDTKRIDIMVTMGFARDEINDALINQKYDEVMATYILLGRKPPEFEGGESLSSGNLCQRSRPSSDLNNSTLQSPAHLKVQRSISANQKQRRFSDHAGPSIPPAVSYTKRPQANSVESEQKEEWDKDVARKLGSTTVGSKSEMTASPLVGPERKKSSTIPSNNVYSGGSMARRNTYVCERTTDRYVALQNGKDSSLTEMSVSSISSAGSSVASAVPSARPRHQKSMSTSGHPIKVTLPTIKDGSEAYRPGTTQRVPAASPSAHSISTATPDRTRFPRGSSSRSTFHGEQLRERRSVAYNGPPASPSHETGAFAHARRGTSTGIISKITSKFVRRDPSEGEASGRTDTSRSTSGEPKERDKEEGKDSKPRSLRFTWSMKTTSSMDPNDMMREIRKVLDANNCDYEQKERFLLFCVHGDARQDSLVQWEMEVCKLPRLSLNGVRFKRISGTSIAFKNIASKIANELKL
# [19] = target: Serine/threonine-protein kinase MARK1 (Homo sapiens) (UniProt Q9P0L2); conditions: at 1 µM
# [20] = target: MAP/microtubule affinity-regulating kinase 3 (Homo sapiens) (UniProt P27448); conditions: at 0.1 µM;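 further: mean percent inhibition of MARK3 kinase activity, measured within the GSK PKIS screening panel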
# MAP/microtubule affinity-regulating kinase 3 (Homo sapiens), sequence (P27448 whole entry, looked up): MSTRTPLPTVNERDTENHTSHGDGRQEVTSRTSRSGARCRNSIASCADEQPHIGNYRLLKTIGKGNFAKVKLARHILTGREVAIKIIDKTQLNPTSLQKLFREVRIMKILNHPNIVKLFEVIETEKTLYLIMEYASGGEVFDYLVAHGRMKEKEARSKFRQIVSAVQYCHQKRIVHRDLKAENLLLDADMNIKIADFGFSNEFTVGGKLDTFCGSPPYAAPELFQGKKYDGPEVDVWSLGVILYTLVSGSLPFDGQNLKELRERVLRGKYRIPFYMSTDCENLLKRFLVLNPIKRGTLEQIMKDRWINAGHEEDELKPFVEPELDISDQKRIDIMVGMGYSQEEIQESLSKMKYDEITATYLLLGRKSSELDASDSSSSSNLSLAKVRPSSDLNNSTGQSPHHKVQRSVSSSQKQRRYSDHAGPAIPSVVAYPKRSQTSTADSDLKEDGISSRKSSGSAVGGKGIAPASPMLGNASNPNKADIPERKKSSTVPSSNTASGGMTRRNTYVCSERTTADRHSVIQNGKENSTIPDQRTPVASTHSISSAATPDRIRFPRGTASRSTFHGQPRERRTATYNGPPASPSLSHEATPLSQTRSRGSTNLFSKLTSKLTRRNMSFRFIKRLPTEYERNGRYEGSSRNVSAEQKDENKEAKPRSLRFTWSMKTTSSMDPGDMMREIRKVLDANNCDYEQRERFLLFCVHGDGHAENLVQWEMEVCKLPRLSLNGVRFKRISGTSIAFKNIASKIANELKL
# Calcium/calmodulin-dependent protein kinase type II subunit alpha (Homo sapiens), sequence (Q9UQM7 whole entry): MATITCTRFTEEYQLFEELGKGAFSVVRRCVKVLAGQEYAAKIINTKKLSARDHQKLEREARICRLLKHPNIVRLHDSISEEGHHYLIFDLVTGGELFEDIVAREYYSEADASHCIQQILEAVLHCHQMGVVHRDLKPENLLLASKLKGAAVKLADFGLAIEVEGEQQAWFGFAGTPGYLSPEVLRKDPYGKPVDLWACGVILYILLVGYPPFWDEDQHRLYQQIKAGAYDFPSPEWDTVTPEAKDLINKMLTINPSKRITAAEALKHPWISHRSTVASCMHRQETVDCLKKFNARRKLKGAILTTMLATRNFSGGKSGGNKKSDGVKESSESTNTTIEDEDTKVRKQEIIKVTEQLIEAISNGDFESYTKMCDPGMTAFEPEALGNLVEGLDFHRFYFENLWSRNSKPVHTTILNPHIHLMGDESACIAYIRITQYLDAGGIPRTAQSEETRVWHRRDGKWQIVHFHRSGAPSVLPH
# Calcium/calmodulin-dependent protein kinase type II subunit delta (Homo sapiens), sequence (Q13557 whole entry): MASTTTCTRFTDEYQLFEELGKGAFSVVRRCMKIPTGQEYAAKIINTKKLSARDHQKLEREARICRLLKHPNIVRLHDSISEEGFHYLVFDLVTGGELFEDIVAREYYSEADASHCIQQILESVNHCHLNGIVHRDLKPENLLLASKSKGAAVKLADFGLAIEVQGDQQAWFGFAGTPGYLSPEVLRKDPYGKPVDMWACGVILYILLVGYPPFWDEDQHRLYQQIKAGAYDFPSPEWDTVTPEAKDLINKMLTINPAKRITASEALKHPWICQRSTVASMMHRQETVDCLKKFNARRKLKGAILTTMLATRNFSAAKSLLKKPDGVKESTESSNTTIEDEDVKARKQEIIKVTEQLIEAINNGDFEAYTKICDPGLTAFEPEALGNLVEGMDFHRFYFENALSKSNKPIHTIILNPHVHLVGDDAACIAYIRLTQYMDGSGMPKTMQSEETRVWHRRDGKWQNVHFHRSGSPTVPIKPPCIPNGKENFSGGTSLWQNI
SMILES,inhibition [1] [%],inhibition [2] [%],inhibition [3] [%],inhibition [4] [%],inhibition [5] [%],inhibition [6] [%],inhibition [7] [%],inhibition [8] [%],inhibition [9] [%],inhibition [10] [%],inhibition [11] [%],inhibition [12] [%],inhibition [13] [%],inhibition [14] [%],inhibition [15] [%],inhibition [16] [%],inhibition [17] [%],inhibition [18] [%],inhibition [19] [%],inhibition [20] [%]
COc1ccc(CNC(=O)c2ccc(-c3cc(-c4nnc(C)o4)ccc3C)cc2)cc1,0.47,0.75,-0.53,-1.83,-4.17,6.78,8.82,6.34,7.55,9.67,10.2,1.92,2.89,4.31,5.53,14.5,29.3,1.53,2.91,1.55
Cc1cccc2c1NC(=O)/C2=N\Nc1ccc(S(N)(=O)=O)cc1,3.33,3.36,3.56,0.62,1.1,0.95,5.04,1.68,2.64,3.69,4.75,0.74,2.14,1.37,1.1,2.44,2.04,1.81,3.2,2.64
N#Cc1c(NC(=O)c2ccc(F)cc2)sc2c1CCCC2,-0.01,0.08,0.72,-0.9,2.49,0.15,0.56,-0.21,0.73,0.39,0.36,0,5.74,0.34,-0.56,0.8,0.7,1.17,0.93,-0.62
CN1CCC(n2cnc(-c3ccc(F)cc3)c2-c2ccnc(N)n2)CC1,2.5,-0.04,4.76,-0.06,0.61,0.82,-1.42,1.28,9.16,2.13,2.09,0.59,1.94,0.99,0.33,17.1,33.5,1.8,6.88,0.93
COC(=O)Nc1nc2ccc(S(=O)(=O)c3ccc(NC(=O)Nc4cc(C(F)(F)F)ccc4F)cc3)cc2[nH]1,3.22,3.61,3.6,-0.05,0.07,1.24,3.43,1.62,1.94,3.73,5.43,-0.62,-0.64,0.59,1.63,1.8,3.35,2.26,2.1,3.97
Nc1nc(-c2ccc(F)cc2)c(-c2ccc3ncccc3n2)s1,4.65,4.16,4.81,-0.44,-0.24,3.9,5.94,3.09,4.06,4.26,4.25,1.89,1.19,2.16,1.53,11.3,24.6,4.82,7.14,3.4
NC(=O)c1sc(-n2cnc3ccc(C(F)(F)F)cc32)cc1OCc1ccccc1Br,3.63,2.57,7.23,1.31,2.02,-3.21,-0.7,2.54,3.23,-0.43,-0.59,0.84,-0.41,1.86,0.94,4.27,4.34,2.69,4.02,0.94
COC(=O)Nc1nc2ccc(Oc3ccc(NC(=O)Nc4cccc(Cl)c4)cc3)cc2[nH]1,-1.94,1.3,0.37,0.3,-1.27,-1.18,-8.11,0.39,0.53,0.42,-0.2,-0.66,0.75,-0.07,-0.56,3.71,4.53,0.33,2.88,0.27
CCn1c(-c2nonc2N)nc2c(C#CC(C)(C)O)nc(OC[C@H](N)c3ccccc3)cc21,6.26,4.52,8.64,-0.61,4.09,2.81,9.89,4.7,11.3,2.88,4.82,-2.25,1.52,0.63,2.99,1.45,2.95,2.28,27.3,4.68
COc1ccc2c(-c3ccnc(Nc4cccc(OC(F)(F)F)c4)n3)cnn2n1,3.59,2.75,5.82,-0.96,-0.82,3.59,5.26,3.11,5.21,5.2,5.37,0.72,0.97,2.32,2.88,4.5,5.2,2.92,6.68,0.91
COc1cc2ncn(-c3cc(OCc4ccccc4C(F)(F)F)c(C(=O)N(C)C)s3)c2cc1OC,-0.49,-1.72,1.17,0.72,3.28,-1.48,1.32,-0.7,-0.07,-0.75,-1.63,-2.64,3.14,-0.07,-0.4,-1.65,0.87,0.44,1.45,0.15
NS(=O)(=O)c1ccc(Nc2ncc(-c3ccccc3)o2)cc1,4.77,2.92,7.79,-0.86,-0.71,0.75,7.56,1.94,3.97,3.79,4.56,1.31,1.65,1.62,1.99,2.89,2.39,3.62,12.9,4.38
CS(=O)(=O)CCNCc1coc(-c2ccc3ncnc(Nc4ccc(OCc5ccccc5)cc4)c3c2)c1,6.16,2.95,3.61,2.14,3.11,1.85,3.43,5.28,28.8,2.7,1.73,-0.36,0.64,1.33,1.98,2.6,1.32,2.05,1.62,1.54
